The list is not random: actives were taken first. Their share in the collection is about 7.6%.
KB-3-1 cytotox – qHTS assay for MDR1-selective chemotherapeutics: Primary screen using the parental adenocarcinoma cell KB-3-1. 400,000 compounds, 1.4% hits. Potency, µM (highest dose often 46.1 µM), hits mostly cytotoxic. KB-3-1 viability, CellTiter-Glo ATP luminescence, 72 h. AID 1347075, 2019; note: potency is the fitted concentration of half-maximal effect; % is set by controls: 0 for no effect and ±100 for the full control effect; nearly all actives have a fitted effect of over 60% in size
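Parental KB-3-1 adenocarcinoma cells in phenol-red-free DMEM with 10% FBS were pin-treated with compounds at several concentrations, incubated 72 h at 37 °C, and viability read by CellTiter-Glo luminescence; concentration-effect curves were fitted after normalization.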
MCF10A rerep – A quantitative high throughput screen for small molecules that induce DNA re-replication in MCF 10a normal breast cells | MCF 10A DNA re-replication, Hoechst nuclear intensity, 48 h | Potency, µM (highest dose often 46.1 µM), for the others: top-dose activity, positive = re-replication, actives largely listed as activators | 350,000 compounds, 2.9% hits; note: potency is the fitted concentration of half-maximal effect; % of control where 0% means no effect; nearly all actives have a fitted effect of over 50% in size
KB-V1 cytotox – qHTS assay for MDR1-selective chemotherapeutics: Primary screen using the drug-selected MDR subline cells KB-V1; Potency, µM (titrated, usually from 46.1 µM), actives largely listed as cytotoxic; 400,000 compounds, 3.4% hits; KB-V1 MDR cells viability, CellTiter-Glo, 72 h; note: potency is the fitted concentration of half-maximal effect; % is set by controls: 0 for no effect and ±100 for the full control effect; nearly all actives have a fitted effect of over 60% in size
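Readout: CellTiter-Glo luminescence, 10 min after addition. Cells: KB-V1 MDR subline, 72 h at 37 degrees C with compound. Analysis: corrected, normalized data fitted to concentration-effect curves.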
KCNH2 3.1 inh – qHTS for Inhibitors of KCHN2 3.1: Mutant qHTS; Potassium voltage-gated channel subfamily H member 2, brain isoform KCNH2 3.1 (human); U2OS KCNH2 3.1, thallium flux FluxOr; stronger effect = lower value; activity change, % (tested at about 1.8 µM); 340,000 compounds, 0.95% hits; AID 720553, 2013;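 active = maximum activity change below -70%; inconclusive = maximum activity change from -70% to -50%; inactive = maximum activity change above -50%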;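 note: thallium influx rate constant from kinetic fluorescence after stimulation buffer; % is set by controls: 0 for no effect and ±100 for the full control effect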
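Virally transduced U2OS (3.1 isoform, 4 h infection in dark at RT) → overnight 37 C → FluxOr + Red40 in HBSS/HEPES, 45 min → stimulation buffer, 2 min kinetic read → rate constant vs DMSO controls.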
SW480 rereplic – A quantitative high throughput screen for small molecules that induce DNA re-replication in SW480 colon adenocarcinoma cells | 340,000 compounds, 1.8% hits | Potency, µM (highest dose often 46.1 µM), without a hit: top-dose re-replication activation, most hits filed as activators | SW480 DNA re-replication, Hoechst DNA content imaging, 48 h; note: potency is the fitted concentration of half-maximal effect; % of control where 0% means no effect; nearly all actives have a fitted effect of over 55% in size
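Quantitative HTS format with DMSO vehicle controls; 48 hr drug incubation at 37 C, then 40 min Hoechst staining and scanning imager measurement at 405 nm excitation.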
hERG WT inh – qHTS for Inhibitors of KCHN2 3.1: Wildtype qHTS; Voltage-gated inwardly rectifying potassium channel KCNH2 (Homo sapiens), Q12809; U2OS, BacMam KCNH2, thallium flux FluxOr; stronger effect = lower value; activity change, % at 1.84 µM; 340,000 compounds, 0.37% hits; AID 720551, 2013;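 active = maximum activity change below -70%; inconclusive = maximum activity change between -70% and -50%; inactive = maximum activity change above -50%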; note: % is set by controls: 0 for no effect and ±100 for the full control effect
Target sequence (Q12809 whole entry, looked up): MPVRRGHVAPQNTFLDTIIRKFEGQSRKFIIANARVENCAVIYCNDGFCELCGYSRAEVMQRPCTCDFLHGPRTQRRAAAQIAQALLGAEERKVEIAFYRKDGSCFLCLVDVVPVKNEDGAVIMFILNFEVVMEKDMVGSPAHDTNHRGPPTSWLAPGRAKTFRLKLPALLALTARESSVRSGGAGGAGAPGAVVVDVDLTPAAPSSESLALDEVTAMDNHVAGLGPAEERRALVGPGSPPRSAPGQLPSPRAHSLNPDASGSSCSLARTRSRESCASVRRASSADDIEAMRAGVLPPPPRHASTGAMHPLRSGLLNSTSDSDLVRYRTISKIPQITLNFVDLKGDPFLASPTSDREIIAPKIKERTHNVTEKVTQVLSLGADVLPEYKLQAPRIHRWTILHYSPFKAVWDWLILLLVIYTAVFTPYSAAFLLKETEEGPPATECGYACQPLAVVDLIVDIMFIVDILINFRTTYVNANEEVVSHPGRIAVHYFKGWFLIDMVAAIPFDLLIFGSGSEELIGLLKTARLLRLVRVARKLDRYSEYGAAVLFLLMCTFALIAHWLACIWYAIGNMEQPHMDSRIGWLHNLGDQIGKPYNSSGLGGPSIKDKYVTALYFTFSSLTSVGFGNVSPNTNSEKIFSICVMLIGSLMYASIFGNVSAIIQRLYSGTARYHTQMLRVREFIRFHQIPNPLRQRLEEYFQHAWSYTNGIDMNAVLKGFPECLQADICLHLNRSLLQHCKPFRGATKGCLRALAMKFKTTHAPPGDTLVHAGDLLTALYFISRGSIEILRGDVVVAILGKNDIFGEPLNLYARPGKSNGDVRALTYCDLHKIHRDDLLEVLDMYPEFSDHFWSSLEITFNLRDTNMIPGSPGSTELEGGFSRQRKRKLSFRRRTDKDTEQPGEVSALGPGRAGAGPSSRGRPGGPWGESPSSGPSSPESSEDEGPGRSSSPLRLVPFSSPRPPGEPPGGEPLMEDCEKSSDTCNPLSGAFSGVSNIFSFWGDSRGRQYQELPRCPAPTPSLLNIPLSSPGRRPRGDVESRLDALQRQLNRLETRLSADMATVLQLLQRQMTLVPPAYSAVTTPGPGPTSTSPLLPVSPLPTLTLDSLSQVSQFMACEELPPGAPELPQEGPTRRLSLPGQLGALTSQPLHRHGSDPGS
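U2OS cells transduced with wild-type KCNH2 virus are loaded with FluxOr dye for 45 min, and thallium flux is measured in kinetic reads before and after stimulation buffer. Rate constants are normalized to DMSO controls.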
Starred values were filed as active, the others as inactive; i = inactive; ? = inconclusive; / = not tested or not shown. Unless noted, calls come from the whole dose curve; as a rule, active = well fitted curve in the direction sought with a large enough effect; inconclusive = small, poorly fitted or top-dose-only effect, or another doubt; inactive = no such curve, though single readings can be large; an effect the other way counts as inactive or inconclusive.

SMILES | KB-3-1 cytotox | MCF10A rerep | KB-V1 cytotox | KCNH2 3.1 inh | SW480 rereplic | hERG WT inh
OCC1(CCc2ccccc2)CCCN(CCCc2ccccc2)C1 (configuration not stated) | i | 17% | i | -96* | -2% | ?
COc1ccccc1/C=C/C(=O)OCC(=O)Nc1cc(C(F)(F)F)ccc1N1CCOCC1 | ? | ? | ? | -9 | 9.2µM* | 1
CCN(CC)C(c1ccc(F)cc1)c1nnnn1C1CCCCC1 (configuration not stated) | i | 2% | i | -13 | -14% | -1
COc1ccc(CC(=O)NCc2cccc(CNC(=O)Cc3ccc(OC)c(OC)c3)c2)cc1OC | i | -1% | i | -12 | -9% | 16
N#Cc1ccccc1NC(=O)CNc1ccccc1N1CCCCC1 | i | ? | 21µM* | 12 | 0% | -7
CCOC(=O)/C=C/C(=O)Nc1ccc(S(=O)(=O)Nc2nccs2)cc1 | i | -1% | i | 2 | -9% | 0
NNC(=O)/C(=C\c1ccco1)NC(=O)c1ccco1 | i | 21µM* | i | 14 | ? | -7
Cc1ccc(S(=O)(=O)Nc2ccc3ccccc3c2)cc1 | i | ? | ? | 3 | 2% | 11
O=C(Nc1nc(-c2ccco2)c(-c2ccco2)s1)c1cnccn1 | i | 7% | 2.1µM* | -20 | 5% | 0
CN1CCC(Nc2ncc3ncnc(Nc4ccc(F)c(Cl)c4)c3n2)CC1 | / | 3.3µM* | / | / | 13µM* | /
CCN(C(=O)Cn1c(SCC(=O)Nc2ccc(OC)cc2)nc2ccccc21)c1cccc(C)c1 | i | / | i | / | / | /
COCCCNC(=O)CSc1nc2cc(C(=O)NCCOC)ccc2c(=O)n1Cc1ccc2c(c1)OCO2 | i | -3% | i | -3 | 10% | 2
COc1ccccc1NCC(=O)N/N=C(\C)c1cccs1 | i | 0% | i | 0 | -24% | -5
CC(C)C[C@H]1CN=C(N(C)C)N1CCc1cccc(F)c1 | i | -20% | i | -107* | -14% | 9
O=c1ccc2ccc(Oc3ccc(Cl)cc3[N+](=O)[O-])cc2o1 | i | 6% | i | 0 | 0% | 0
COc1ccccc1-c1nn2c(-c3ccco3)nnc2s1 | i | 19% | 10µM* | 3 | -9% | 1
COc1ccc(NC(=O)C2Cc3c(-c4cccc(C(C)=O)c4)ccnc3O2)cn1 (configuration not stated) | 2.1µM* | / | i | / | / | /
O=C1CCc2cc(S(=O)(=O)Nc3ccc(Cl)c(Cl)c3)ccc2N1 | i | / | i | / | / | /
CC(=O)Nc1ccc(/C=N/N2C(=O)NC(C)(c3ccc(OC(F)F)cc3)C2=O)cc1 (configuration not stated) | i | 14% | i | 7 | -5% | 3
COc1ccc(C2SCCN2C(=S)Nc2cccc(Cl)c2)cc1 (configuration not stated) | ? | -50% | 7.3µM* | 8 | -7% | 16
O=S(=O)(c1ccc(F)cc1)c1nc(-c2ccccc2F)oc1N1CCCCC1 | i | 16% | 3.7µM* | -4 | 10% | -2
O=C(CC(c1ccccc1)c1ccccc1O)N1CCCCC1 (configuration not stated) | i | -1% | i | -2 | -5% | -18
